Assay outcomes: PubChem BioAssay, National Center for Advancing Translational Sciences (NCATS)
An excerpt weighted towards active compounds, which were near 2.1% of everything screened.
aSyn yeast inh – alpha-synuclein toxicity inhibition in yeast; Yeast expressing alpha-synuclein, growth rescue, BacTiter-Glo, 24 h; Potency, µM (top dose mostly 46.1 µM), inactives show at the top dose growth rescue (activation), hits mostly activators; 370,000 tested, 0.14% active; AID 652106; also: % of control where 0% means no effect; nearly all actives have a fitted effect of over 65% in size
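Galactose-induced alpha-syn yeast (OD600=0.02, raffinose-pregrown) + pinned cpd, 24 hr, 30 deg C; growth by BacTiter-Glo luminescence. Growth restoration scores as activation.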
TDP-43 yeast inh – inhibitors of TDP-43 toxicity in yeast; TDP-43 expressing yeast growth rescue, BacTiter-Glo, 24 h; Potency, µM (top dose mostly 46.1 µM), without a hit: at the top dose growth rescue (activation), hits mostly activators; AID 652104; 410,000 tested, 1.8% active; also: % of control where 0% means no effect; nearly all actives have a fitted effect of over 50% in size
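Yeast expressing TDP-43 (pregrown in raffinose, seeded at OD600=0.02 in galactose medium) exposed to compounds 24 hr at 30 deg C. Growth read by BacTiter-Glo luminescence; rescue of toxicity appears as increased signal.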
Abeta yeast res – restores growth of yeast expressing A-beta42 peptide | yeast expressing A-beta42, growth rescue, OD600, 48 h; response scale: 0% DMSO, 100% iron-clioquinol control | Potency, µM (series often up to 46.1 µM), most hits filed as activators | 410,000 tested, 0.063% active | AID 1347071; also: nearly all actives have a fitted effect of over 55% in size
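Yeast A-beta toxicity model in growth medium with pinned compounds, 48 h at 30 C; growth read as absorbance at 600 nm. Normalized to FeCl3/clioquinol equimolar mix (positive) and DMSO (negative).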
FUS suppressor – rescues growth of FUS-expressing yeast; S. cerevisiae FUS-expressing, growth rescue, OD600, 24 h; Potency, µM (series often up to 76.6 µM), hits mostly activators; 390,000 tested, 0.24% active; AID 1347120;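 also: plate controls were DMSO vehicle for no effect and reference control for full effect; nearly all actives have a fitted effect of over 55% in size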
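Yeast expressing FUS under galactose induction, OD 0.005 in 2% galactose medium; compounds in a dilution series, 24 h at 30C. Growth rescue by absorbance at 600 nm; CP55940 positive control, DMSO negative.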
Starred values were filed as active, the others as inactive; i = inactive; ? = inconclusive; . = no result given; [ ] = remark or other dose. Calls follow the shape of the dose curve; as a rule, active = well fitted curve in the direction sought with a large enough effect; inconclusive = small, poorly fitted or top-dose-only effect, or another doubt; inactive = no such curve, though single readings can be large; an effect the other way counts as inactive or inconclusive. Potency is read from the fitted curve at half-maximal effect.

SMILES | aSyn yeast inh | TDP-43 yeast inh | Abeta yeast res | FUS suppressor
CCOc1ccc(Cl)cc1-c1cc(C(=O)NCc2ccccc2OC)[nH]n1 | ? | 18µM* | i | ?
C=C(CC[C@]12OC(C(=O)O)C(O)(C(=O)O)C(C(=O)O)(O1)C(OC(=O)/C=C/[C@@H](C)C[C@@H](C)CC)C2O)[C@@H](OC(C)=O)[C@H](C)Cc1ccccc1 (stereo partly drawn) | 2% | . | . | .
Cc1ccc(-n2ncc3c(NC4CCCCCC4)ncnc32)cc1Cl | . | ? | i | i
Cc1cccc(C)c1NC(=O)C(c1ccccc1)n1c(=O)c(-c2cc3ccccc3[nH]2)nc2ccccc21 (stereo not drawn) | 0% | ? | ? | i
Cc1nn(-c2ccc(Cl)c(Cl)c2Cl)c(=O)c2ccccc12 | 9% | 16µM* | i | i
COc1cccc2sc3ccc(C#Cc4ccc(N)cc4)cc3c(=O)c12 | 1% | -2% | i | 32µM*
CCCOc1ccc(CNC(=O)CCCN2C(=O)CSc3c2c(C)nn3-c2ccccc2)cc1 | . | 18µM* | i | ?
CCc1ccc(C(=O)c2cn(Cc3ccc(F)cc3)c3cc(OC)c(OC)cc3c2=O)cc1 | . | ? | i | 35µM*
CCOC(=O)c1sc(N2C(=O)C(O)=C(C(=O)c3ccco3)C2c2ccco2)nc1C (stereo not drawn) | 6% | -15% | i | 28µM*
COC(=O)[C@]12C[C@H](CC(=O)N3CCN(C(=O)C4CC4)CC3)C(=O)N(Cc3ccco3)C1=C[C@H](C(C)C)O[C@@H]2C1CC1 | . | . | . | i
O=C(Nc1ccc(Cl)cc1Cl)OC1CCC12CCC(c1ccccc1)CC2 (stereo not drawn) | . | . | . | i
CCn1c(=O)c2cc(C(=O)NC3CCCCCC3)sc2c2ccccc21 | . | 16µM* | i | i
COc1ccc(NC(=O)CCc2c(C)nc3c(-c4ccc(F)cc4)c(C)nn3c2C)c(OC)c1 | . | 10% | i | i
COc1ccc(NC(=O)c2cc(C3CC3)nc3c2c(C)nn3-c2ccc(C)cc2)cc1OC | . | 3%[9.22 µM] | i | i
CC(C)(C)NC(=O)C(c1ccccc1F)n1c(=O)c(-c2cc3ccccc3[nH]2)nc2ccccc21 (stereo not drawn) | 7.1µM* | ? | i | ?
CC(C)(C)OC(=O)N[C@@H](Cc1ccccc1)c1nnc(S(=O)(=O)Cc2cccc(F)c2)o1 | -8% | 5µM* | i | i
Cc1cc(C)cc(NS(=O)(=O)c2cnc(Cl)c(Cl)c2)c1 | 15% | 35µM* | i | i
CCOC(=O)/C(C#N)=C\c1cn(C)c2ccccc12 | -4% | 28% | i | i
Cc1nc(Sc2ccccc2)c(C#N)c(C)c1[N+](=O)[O-] | 1% | 7.1µM* | ? | i
COc1ccccc1NC(=O)CSc1nc2c(oc3ccccc32)c(=O)n1Cc1ccco1 | . | 21% | i | i
O=C(Cc1ccccc1)N(Cc1cccnc1)c1nc2c(F)cc(F)cc2s1 | . | 18µM* | i | i
CC1(Cc2ccc(F)cc2)C(=O)Nc2c(Cl)cccc21 (stereo not drawn) | 13µM* | 28µM* | i | i
COc1ccc(C(C)NC(=S)NCc2ccc(F)cc2)cc1OC (stereo not drawn) | -7% | 2% | i | i
CC(=O)c1ccc(NC(=O)CSc2nccn2Cc2ccc3c(c2)OCO3)cc1 | . | 14% | i | i
CCCN1CNc2c(c(=O)[nH]c(=S)n2CCc2ccc(OC)cc2)C1 | 3% | . | . | .
SMILES | aSyn yeast inh | TDP-43 yeast inh | Abeta yeast res | FUS suppressor
Cc1c(C(=O)N2CCN(c3ccccc3)CC2)oc2c(F)cccc12 | 6% | 14µM* | i | i
Cc1cc(NC(=O)c2ccccc2-c2ccccc2)ccc1Br | -13% | 0% | 13µM* | i
COc1ccc(Nc2nc(N)nc(CSC(=S)N3CCN(c4ccccc4)CC3)n2)cc1 | 11% | 18µM* | i | ?
Cc1ccccc1C(=O)N1CCN(c2ncnc3c2cnn3-c2ccccc2)CC1 | ? | 14µM* | i | ?
COc1ccc(Nc2nnc(SCC(=O)/C=C3/N(C)c4ccccc4C3(C)C)s2)cc1 | 14% | 11µM* | i | .
COC(=O)c1ccc(COc2ccc(F)cc2)o1 | 1% | 23% | i | i
Cc1ccc(-c2cc(-c3nnc(SCC(=O)N4CCOCC4)n3N)[nH]n2)cc1 | . | . | . | i
Cc1ccc(SC[C@H](C)CN2CCC(NC(=O)OCc3ccccc3)CCC2=O)cc1 (stereo partly drawn) | 25µM* | ? | i | ?
COc1cc(/C=C2\SC(N3CCC(C)CC3)=NC2=O)ccc1O | -10% | 11µM* | i | i
CNC(=O)NC(=O)CSc1cccc(C(F)(F)F)c1 | -3% | 11% | i | i
Cn1c(N2CCOCC2)nc2c1c(=O)n(Cc1ccc(Cl)cc1)c(=O)n2C | 1% | 19% | i | i
O=C(NCCSc1c[nH]c2ccccc12)c1ccc(Cl)cc1 | . | -9% | i | i
O=C(Nc1cc(C(=O)N2CCN(c3ccccc3)CC2)ccc1Cl)c1cccs1 | -7% | 13µM* | i | .
COc1ccc(CCNC(=O)CCc2c(C)c3cc4c(C)coc4c(C)c3oc2=O)cc1OC | . | 2% | i | i
O=C(Nc1cccc(C(F)(F)F)c1)C1Cc2c(-c3cccc(F)c3)ccnc2O1 (stereo not drawn) | ? | 25µM* | i | ?
COC(=O)[C@]12C[C@H](CC(=O)NCc3cccc(C(F)(F)F)c3)C(=O)N(Cc3ccc(Cl)cc3Cl)C1=C[C@H](C(C)(C)C)O[C@@H]2C | . | . | . | 13µM*
CCCCNc1c(-c2ccc(OC)c(Sc3ccc(OC)cc3)c2)nc2cnccn12 | 16% | 32µM* | i | ?
N#C/C(=C(/O)CSc1nnc(Cc2cccs2)n1C1CCCCC1)c1nc2ccccc2[nH]1 | 0% | 9% | i | 50µM*
N/C(=N\OC(=O)CC1CCCCC1)c1ccncc1 | -1% | 14% | i | i
N/C(Cc1ccc([N+](=O)[O-])cc1)=N\OC(=O)c1ccc2ccccc2c1 | -33% | 11µM* | i | i
Cn1ncc(Cl)c1C(=O)Nc1cccc(Cl)c1 | 7% | 7.1µM* | i | i
Cc1csc(SCC(=O)Nc2nc(-c3ccccc3)cs2)n1 | -2% | 14µM* | i | i
COc1ccc(N2COC3c4cccc5cccc(c45)C32)cc1 (stereo not drawn) | -6% | 11µM* | i | i
COc1ccc(/C(O)=C/C(=O)C(=O)NNC(=O)c2ccccc2)cc1 | 19% | -49% | i | i
S=C(N/N=C/c1ccc(Cl)cc1)N1CCOCC1 | -2% | ? | ? | .
CCOc1cc(/C=C2/C(=O)ON=C2C)ccc1O | 4% | 18µM* | ? | i
COC(=O)C1CCN(C(=O)CN2CCC(C(=O)c3ccc(C)cc3)CC2)CC1 | . | . | . | i
COc1ccc(CC(=O)N(Cc2nc(-c3ccc(C)cc3)no2)C(C)C)cc1 | . | ? | i | i
O=C(N/N=C/c1ccc([N+](=O)[O-])cc1)c1cccs1 | -2% | 4% | i | i
CCCc1ccc(C(C)NC(=S)NCc2ccc(F)cc2)cc1 (stereo not drawn) | -6% | 5% | 3.5µM* | i
